Assay results from PubChem BioAssay.
Calls of active or inactive are those of the source.

Key:
[1] = system: Plasmodium falciparum Sir2 (PF13_0152, Sir2A); assay: Plasmodium falciparum Sir2A binding compounds – biochemical, small-molecule microarray, 635 nm fluorescence, primary screen (AID 1098); conditions: fluorescence 635 nm, higher = more signal;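 note: score merges spot fluorescence intensity with its signal-to-noise ratio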
[2] = probe aDKK1 binding to arrayed compounds – biochemical, biotinylated probe, 635/667 nm fluorescence, primary screen (AID 1099); conditions: small-molecule microarray, higher = more signal;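 note: score merges 667nm spot fluorescence with signal to noise across triplicate slides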
[3] = probe aCHRDL2 binding to arrayed compounds – biochemical, biotinylated probe, 635/667 nm fluorescence, primary screen (AID 1100); conditions: small-molecule microarray, higher = more signal
[4] = change in splice reporter luminescence, either direction, cell-based, HEK293, spliceosome inhibition project, primary screen (AID 1101); conditions: HEK293 splicing luciferase reporter, 24 h, higher = more signal, called active from +8 up or from −8 down;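 note: HEK293 cells carrying a splicing-competent luciferase reporter gene; test concentration not given here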
[5] = biological target: Fibroblast growth factor 10 (Homo sapiens) (UniProt O15520); assay: compounds binding fibroblast growth factor 10 – biochemical, small-molecule microarray, 635 nm fluorescence, primary screen (AID 1102); conditions: FGF10 binding, fluorescence 635 nm, higher = more signal
Fibroblast growth factor 10 (Homo sapiens), sequence (O15520 whole entry, looked up): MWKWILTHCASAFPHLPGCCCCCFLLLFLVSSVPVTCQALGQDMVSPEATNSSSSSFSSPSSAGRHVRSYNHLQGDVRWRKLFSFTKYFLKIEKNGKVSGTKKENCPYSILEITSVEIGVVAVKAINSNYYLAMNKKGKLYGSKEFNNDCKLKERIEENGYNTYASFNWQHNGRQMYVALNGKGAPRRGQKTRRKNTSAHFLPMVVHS

[6] = system: glycogen synthase kinase-3 (GSK3A per assay name; protocol says GSK3B); assay: compounds binding glycogen synthase kinase-3 – biochemical, small-molecule microarray, 635 nm fluorescence, GSK3A, primary screen (AID 1103); conditions: fluorescence 635 nm, higher = more signal; note: the record names both GSK3A and GSK3B
[7] = biological target: Epidermal growth factor receptor (Homo sapiens) (UniProt P00533); assay: compounds binding epidermal growth factor receptor – biochemical, small-molecule microarray, 635 nm fluorescence, primary screen (AID 1104); conditions: EGFR binding, higher = more signal;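 note: score merges 667 nm emission intensity with spot signal to noise over triplicate slides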
Epidermal growth factor receptor (Homo sapiens), sequence (P00533 whole entry, looked up): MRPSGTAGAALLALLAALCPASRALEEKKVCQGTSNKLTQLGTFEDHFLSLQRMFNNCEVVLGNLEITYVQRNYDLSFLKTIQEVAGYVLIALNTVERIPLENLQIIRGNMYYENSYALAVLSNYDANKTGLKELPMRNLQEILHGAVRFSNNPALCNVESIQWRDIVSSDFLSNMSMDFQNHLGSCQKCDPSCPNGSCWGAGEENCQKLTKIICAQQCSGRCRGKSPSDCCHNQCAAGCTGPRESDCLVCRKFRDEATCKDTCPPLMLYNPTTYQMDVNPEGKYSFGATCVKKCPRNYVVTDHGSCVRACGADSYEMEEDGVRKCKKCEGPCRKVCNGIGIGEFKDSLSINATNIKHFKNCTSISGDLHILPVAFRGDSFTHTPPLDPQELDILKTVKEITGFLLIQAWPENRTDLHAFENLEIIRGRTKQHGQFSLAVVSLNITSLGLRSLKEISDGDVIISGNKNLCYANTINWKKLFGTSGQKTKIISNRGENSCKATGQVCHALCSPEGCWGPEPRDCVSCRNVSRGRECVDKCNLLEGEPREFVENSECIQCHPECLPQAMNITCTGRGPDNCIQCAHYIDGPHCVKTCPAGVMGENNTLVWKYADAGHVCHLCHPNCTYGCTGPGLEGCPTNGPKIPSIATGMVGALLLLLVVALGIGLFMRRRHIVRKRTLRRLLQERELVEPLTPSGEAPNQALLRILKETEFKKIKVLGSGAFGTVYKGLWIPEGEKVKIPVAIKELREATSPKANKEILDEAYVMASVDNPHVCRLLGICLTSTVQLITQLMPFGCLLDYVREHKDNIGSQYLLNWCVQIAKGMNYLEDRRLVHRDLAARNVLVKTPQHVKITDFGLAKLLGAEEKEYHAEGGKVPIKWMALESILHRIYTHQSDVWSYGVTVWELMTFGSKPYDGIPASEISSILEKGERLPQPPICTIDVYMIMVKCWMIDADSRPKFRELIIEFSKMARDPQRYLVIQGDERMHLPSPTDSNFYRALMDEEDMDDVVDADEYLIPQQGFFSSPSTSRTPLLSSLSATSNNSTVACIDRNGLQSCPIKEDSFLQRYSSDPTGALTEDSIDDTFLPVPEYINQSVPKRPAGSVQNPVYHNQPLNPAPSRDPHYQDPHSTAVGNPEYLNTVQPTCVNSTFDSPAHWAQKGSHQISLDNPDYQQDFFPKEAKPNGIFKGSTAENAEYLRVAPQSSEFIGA

[8] = biological target: Follistatin-related protein 3 (Homo sapiens) (UniProt O95633); assay: compounds binding follistatin-related protein 3 – biochemical, small-molecule microarray, 635 nm fluorescence, primary screen (AID 1105); conditions: FSTL3 binding, higher = more signal;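 note: score merges emission near 667 nm and signal to noise per printed spot across three slides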
Follistatin-related protein 3 (Homo sapiens), sequence (O95633 whole entry, looked up): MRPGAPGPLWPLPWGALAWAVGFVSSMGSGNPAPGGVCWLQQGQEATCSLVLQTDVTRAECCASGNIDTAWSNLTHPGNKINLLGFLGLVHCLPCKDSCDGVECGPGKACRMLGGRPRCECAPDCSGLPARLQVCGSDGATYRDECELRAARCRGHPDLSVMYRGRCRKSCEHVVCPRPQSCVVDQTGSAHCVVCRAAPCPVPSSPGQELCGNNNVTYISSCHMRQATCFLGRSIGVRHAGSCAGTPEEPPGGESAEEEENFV

[9] = biological target: Dickkopf-related protein 1 (Homo sapiens) (UniProt O94907); assay: small molecules binding DKK1 protein – biochemical, small-molecule microarray, 635 nm fluorescence scan, primary screen (AID 1106); conditions: higher = more signal;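 note: score merges emission near 667 nm with signal to noise over three replicate slides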
Dickkopf-related protein 1 (Homo sapiens), sequence (O94907 whole entry, looked up): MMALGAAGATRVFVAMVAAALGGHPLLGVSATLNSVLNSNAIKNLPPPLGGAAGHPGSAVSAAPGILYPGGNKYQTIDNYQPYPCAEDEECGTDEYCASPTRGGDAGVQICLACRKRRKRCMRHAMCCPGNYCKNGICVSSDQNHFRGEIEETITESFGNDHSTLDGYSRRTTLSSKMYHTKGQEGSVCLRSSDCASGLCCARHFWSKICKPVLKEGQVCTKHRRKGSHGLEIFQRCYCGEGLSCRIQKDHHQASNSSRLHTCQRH

[10] = system: Inhibin beta A chain (activin A); assay: small molecules binding activin A – biochemical, small-molecule microarray, 635 nm fluorescence scan, primary screen (AID 1107); conditions: INHBA, higher = more signal;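 note: mouse activin A protein probed at 4.33 µg/mL on printed slides; score merges bound-protein fluorescence near 667 nm with spot signal-to-noise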
[11] = system: Human papillomavirus type 1a protein E7 (residues 44-93); assay: small molecules binding HPV E7 44-93 – biochemical, small-molecule microarray, residues 44-93, 635 nm fluorescence, primary screen (AID 1108); conditions: fluorescence 635 nm, higher = more signal;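 note: E7 fragment applied at 1 µg/mL in TBST for 1 h at 4 C; score combines spot fluorescence with its signal to noise ratio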
[12] = hepatitis C replication reporter changes, two-sided – Huh7 cells, luciferase reporter, HCV replication inhibitor project, primary screen (AID 1109); conditions: Huh7 HCV replicon luciferase reporter, 48 h; higher = more signal;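 note: huh7 hepatoma cells harbouring a luciferase neomycin HCV replicon reporter; luciferase luminescence as measure of HCV replicon replication; test concentration not given here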
[13] = biological target: Left-right determination factor 2 (Homo sapiens) (UniProt O00292); assay: small molecules binding LEFTY2 protein – biochemical, small-molecule microarray, 635 nm fluorescence scan, primary screen (AID 1110); conditions: higher = more signal
Left-right determination factor 2 (Homo sapiens), sequence (O00292 whole entry, looked up): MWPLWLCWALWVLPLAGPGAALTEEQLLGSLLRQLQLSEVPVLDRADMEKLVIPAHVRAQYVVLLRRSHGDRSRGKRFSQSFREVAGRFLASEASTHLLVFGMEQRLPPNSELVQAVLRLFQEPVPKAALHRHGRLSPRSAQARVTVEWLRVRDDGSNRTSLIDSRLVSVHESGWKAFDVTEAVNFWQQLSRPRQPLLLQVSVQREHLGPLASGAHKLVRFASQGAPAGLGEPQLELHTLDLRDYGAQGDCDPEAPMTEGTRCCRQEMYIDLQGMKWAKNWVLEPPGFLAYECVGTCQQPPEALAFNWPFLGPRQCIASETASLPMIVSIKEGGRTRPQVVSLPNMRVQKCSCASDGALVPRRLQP

[14] = biological target: Calmodulin-1 (Homo sapiens) (UniProt P0DP23); assay: small molecules binding calmodulin-1 with EGTA – biochemical, small-molecule microarray, Cy5-labelled CALM1, profiling panel (AID 1111); conditions: Cy5-CALM1 binding fluorescence, higher = more signal;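 note: labelled calmodulin applied in Tris saline Tween buffer holding calcium plus EGTA and DTT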
[15] = biological target: Calmodulin-1 (Homo sapiens) (UniProt P0DP23); assay: small molecules binding Ca-loaded calmodulin-1 – biochemical, small-molecule microarray, Cy5-labelled CALM1, plus calcium, artefact control for SMM control-protein annotation, profiling panel (AID 1112); conditions: Cy5-CALM1 binding fluorescence, higher = more signal;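 note: score merges spot fluorescence with signal to noise from triplicate slides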
[16] = probe aWnt5a binding to arrayed compounds – biochemical, biotinylated probe, 635/667 nm fluorescence, primary screen (AID 1113); conditions: small-molecule microarray, higher = more signal;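 note: score merges 667 nm fluorescence intensity with signal-to-noise per printed feature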
[17] = probe aShh binding to arrayed compounds – biochemical, biotinylated probe, 635/667 nm fluorescence, primary screen (AID 1114); conditions: small-molecule microarray, higher = more signal;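 note: probe is biotin-labelled aShh protein from a stem cell growth factor screen; measures binding of labelled protein to compounds printed on the slide; score merges feature fluorescence at 667 nm with signal-to-noise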
[18] = probe aNog binding to arrayed compounds – biochemical, biotinylated probe, 635/667 nm fluorescence, primary screen (AID 1115); conditions: small-molecule microarray, higher = more signal;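 note: probe is biotinylated aNog protein used at 0.15 µg/mL for 1 h at 4 C; z-score combines 667 nm fluorescence of each spot with its signal to noise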
[19] = biological target: Torsin-1A-interacting protein 1 (Homo sapiens) (UniProt Q5JTV8); assay: compound microarray binding of lysate hLAP1 – cell lysate, small-molecule microarray, COS7 lysate, 635/667 nm fluorescence, primary screen (AID 1116); conditions: 635 nm fluorescence, higher = more signal
Torsin-1A-interacting protein 1 (Homo sapiens), sequence (Q5JTV8 whole entry, looked up): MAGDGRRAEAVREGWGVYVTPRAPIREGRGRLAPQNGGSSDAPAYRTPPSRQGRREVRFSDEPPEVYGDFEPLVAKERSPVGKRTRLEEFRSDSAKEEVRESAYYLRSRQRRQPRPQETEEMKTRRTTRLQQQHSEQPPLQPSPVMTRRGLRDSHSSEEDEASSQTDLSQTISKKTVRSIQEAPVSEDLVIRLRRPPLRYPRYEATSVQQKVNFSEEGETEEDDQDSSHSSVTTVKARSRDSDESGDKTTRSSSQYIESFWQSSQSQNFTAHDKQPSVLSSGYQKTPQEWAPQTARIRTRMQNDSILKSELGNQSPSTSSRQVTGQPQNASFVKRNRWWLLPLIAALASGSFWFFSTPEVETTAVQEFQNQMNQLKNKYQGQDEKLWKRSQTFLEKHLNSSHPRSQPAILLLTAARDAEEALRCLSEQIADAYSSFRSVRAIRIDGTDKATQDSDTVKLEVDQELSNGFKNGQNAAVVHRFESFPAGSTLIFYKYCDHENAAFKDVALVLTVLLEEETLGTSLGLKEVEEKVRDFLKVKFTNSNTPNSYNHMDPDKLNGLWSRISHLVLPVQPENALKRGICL

[20] = biological target: Alpha-bungarotoxin (Bungarus multicinctus) (UniProt P60615); assay: compounds binding labelled alpha-BTX control protein – biochemical, small-molecule microarray, Alexa647 label, 635/667 nm fluorescence, artefact control for SMM control protein annotation, profiling panel (AID 1117); conditions: alpha-BTX-A647 binding fluorescence, higher = more signal
Alpha-bungarotoxin (Bungarus multicinctus), sequence (P60615 whole entry, looked up): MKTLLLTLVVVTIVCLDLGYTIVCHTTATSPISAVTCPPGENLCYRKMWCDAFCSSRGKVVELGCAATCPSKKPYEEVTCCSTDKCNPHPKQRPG

| SMILES | composite z-score [1] | composite z-score [2] | composite z-score [3] | z-score [4] | composite z-score [5] | composite z-score [6] | composite z-score [7] | composite z-score [8] | composite z-score [9] | composite z-score [10] | composite z-score [11] | z-score [12] | composite z-score [13] | composite z-score [14] | composite z-score [15] | composite z-score [16] | composite z-score [17] | composite z-score [18] | composite z-score [19] | composite z-score [20] |
| --- | --- | --- | --- | --- | --- | --- | --- | --- | --- | --- | --- | --- | --- | --- | --- | --- | --- | --- | --- | --- |
| CC(C)OC(=O)C1=CCC(c2cccc(Cl)c2)O1 (stereo not given) | 1.58 | -0.306 | 0.461 | -2.49 (inactive) | -1.34 | -0.33 | -1.71 | -0.715 | -2.24 | -1.41 | 1.07 | -2.34 | -1.44 | 0.222 | 0.45 | 0.0654 | 0.16 | -0.347 | 0.0025 | 0.274 |
| C[n+]1ccc2ccc(O)cc2c1 | -0.0574 | -0.147 | -0.444 | 0.526 (inactive) | 1.07 | 0.534 | 1.19 | 1.45 | 1.31 | 1.53 | 0.642 | -0.337 | 0.92 | -0.825 | -1.61 | -0.124 | -0.0804 | -0.323 | 1.62 | 0.273 |
| O[C@@H](Cc1ccccc1)[C@@H](/C=C/c1ccccc1)NCc1ccccc1Br | -1.01 | 0.151 | 1.16 | 0.761 (inactive) | -1.98 | -1.45 | -1.37 | -2.06 | -1.42 | 0.52 | -1.16 | -1.38 | -1.56 | -0.793 | -0.43 | -0.109 | -0.17 | -0.445 | -0.962 | -0.869 |
| COCCCNC(=O)[C@@]1(C)c2ccccc2C(=O)N(Cc2ccccc2)[C@H]1c1ccc(CO)cc1 | 1.43 | -0.0769 | 1.02 | -0.626 (inactive) | -0.398 | -0.595 | -0.848 | -1.03 | -1.76 | -0.79 | 1.38 | -1.86 | -2.9 | -0.652 | -0.634 | -0.124 | 0.0284 | -0.255 | 1.64 | -0.564 |
| C=CCC(OC(C)=O)[C@@H]1[C@@H](N(Cc2cc3ccccc3o2)C(=O)c2cccc3ccccc23)c2cc(OCCCO)ccc2N1C(=O)Cc1ccc(OC)cc1 (stereo not given in full) | 0.495 | 0.136 | 0.0527 | -1.04 (inactive) | 0.568 | 0.12 | 0.24 | 0.579 | 0.429 | 1.2 | -0.0348 | -0.431 | 0.443 | -0.158 | 0.344 | -0.0816 | -0.0146 | 0.328 | 0.153 | 0.608 |
| C=CCN1Cc2ccccc2C[C@]2(N=C(c3ccc(OCCCO)cc3)O[C@@H]2c2ccccc2)C1=O | 0.761 | -0.0119 | 0.311 | -1.44 (inactive) | 1.08 | 1.29 | 0.734 | 1.25 | 0.838 | 1.31 | 1.18 | -2.51 | 0.915 | 0.054 | -0.83 | -0.006 | -0.0119 | 0.838 | 2.68 | 1.03 |
| O=C(CS)NCCCCCCNC(=O)[C@H]1C[C@H]2C(=O)N3CCC[C@H]3C(=O)N2[C@H]1c1ccc(O)cc1 | 1.63 | 0.104 | 0.0018 | 1.46 (inactive) | 0.732 | -0.477 | -0.154 | 0.972 | 0.317 | 0.487 | -0.185 | -0.32 | -0.0156 | 0.511 | 0.425 | -0.0236 | -0.0011 | 0.202 | 1.68 | 0.927 |
| CC(C)C(O)C1C=CC2C(=O)N(C)C(=O)C2N1N1CCCCC1 (stereo not given) | 1.61 | 0.184 | 0.674 | 1.15 (inactive) | 0.709 | 0.752 | 0.403 | 0.159 | 0.13 | 0.976 | 0.471 | 0.279 | 0.223 | 0.372 | -0.387 | -0.0462 | 0.0723 | 0.693 | 0.815 | 0.502 |
| CC[C@@H]1C=C(C(=O)O)[C@H](c2ccc(C(C)C)cc2)N1S(=O)(=O)c1ccc(C)cc1 | 1.25 | 1.1 | 0.86 | -0.0593 (inactive) | 1.08 | 1.15 | 0.001 | 1.18 | -0.172 | 0.769 | 1.27 | -0.868 | 0.615 | 2.38 | 0.692 | 0.019 | 0.519 | -0.443 | 2.19 | 2.12 |
| CC(C)NC(=O)[C@@]1(c2ccc([N+](=O)[O-])cc2)CC(=O)N(C(C)C)[C@@H]1c1ccc(CO)cc1 | -0.277 | -0.247 | 1.07 | -0.64 (inactive) | -0.907 | -0.153 | -0.761 | -0.867 | -1.56 | -1.45 | 0.559 | -0.176 | -1.86 | -0.678 | -0.56 | -0.197 | 0.0899 | -0.311 | -0.534 | -0.125 |
| C=C[C@H](C)[C@H](O)c1ccc(OCCO)cc1 | 0.771 | -0.564 | 0.883 | -0.961 (inactive) | -0.772 | -1.21 | -1.58 | -0.607 | -1.97 | -2.79 | -2.7 | -1.54 | -1.42 | -0.215 | 0.486 | -0.139 | -0.108 | -0.278 | -1.26 | -1.27 |
